Laboratory results published in PubChem BioAssay.
Values without a mark were called inactive. Active and inactive are the calls of the source. Unless noted, the rule behind the calls is not given here.

system: Neuropilin-2 / VEGF-C interaction (human); experiment: small molecules blocking Neuropilin-2/VEGF-C interaction – biochemical, microplate binding format, z-score (AID 743281); settings: microplate NRP2/VEGF-C binding assay; hits give low values

Structure (SMILES) | outcome | z-score
CC12Cc3cn[nH]c3C[C@@H]1CC[C@@H]1[C@@H]2CCC2(C)[C@H]1CC[C@]2(C)O (some centres undefined) | inactive | –
CC12CC[C@H]3[C@@H](CCC4=CC(=O)CC[C@@H]43)[C@@H]1CC[C@@H]2O (some centres undefined) | inactive | –
Oc1ccc2c3c1OC1C(O)CC[C@@]4(O)[C@@H](C2)N(CC2CCC2)CC[C@]314 (some centres undefined) | – | -0.335
CC12CC[C@H](O)CC1=CC[C@@H]1[C@@H]2CCC2(C)[C@H]1CC[C@]2(C)O (some centres undefined) | inactive | –
Oc1ccc2c3c1O[C@H]1c4[nH]c5ccccc5c4CC4(O)C(C2)N(CC2CC2)CC[C@]314 (some centres undefined) | inactive | –
CC12CCC(=O)C=C1CC[C@@H]1[C@@H]2CCC2(C)[C@H]1CC[C@]2(C)O (some centres undefined) | inactive | –
CC[C@]1(O)CC[C@H]2[C@@H]3CCC4=CCCC[C@@H]4[C@H]3CCC21C (some centres undefined) | inactive | –
C=C1C[C@@H]2[C@H](CCC3(C)C(=O)CC[C@@H]23)C2(C)C=CC(=O)C=C12 (some centres undefined) | inactive | –
CC12C/C(=C/O)C(=O)C[C@@H]1CC[C@@H]1[C@@H]2CCC2(C)[C@H]1CC[C@]2(C)O (some centres undefined) | inactive | –
CC12CC[C@H]3[C@@H](CC=C4C[C@@H](O)CCC43C)[C@@H]1CCC2=O (some centres undefined) | inactive | –
CC12CCC(=O)C[C@@H]1CC[C@@H]1[C@@H]2CCC2(C)[C@H]1CC[C@]2(C)O (some centres undefined) | inactive | –
CC(C)(O)[C@@H]1[C@H]2OC(=O)[C@@H]1C1(O)C[C@H]3O[C@]34C(=O)O[C@H]2[C@]14C (some centres undefined) (tested in a mixture with another compound) | inactive | –
CC12CCC(=O)C=C1CC[C@@H]1[C@@H]2CCC2(C)[C@@H](O)CC[C@@H]12 (some centres undefined) | inactive | –
C=C(C)CN1CC[C@]23c4c5ccc(O)c4O[C@H]2c2[nH]c4ccccc4c2CC3(O)C1C5 (some centres undefined) | inactive | –

system: not listed separately; experiment: modulation of C. elegans fzo-1 (AID 1259413);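 note: fzo-1 mutant C. elegans worms in liquid wells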; settings: C. elegans fzo-1 modulator screen, mean read-out; hits give high values

Structure (SMILES) | mean signal
CC12Cc3cn[nH]c3C[C@@H]1CC[C@@H]1[C@@H]2CCC2(C)[C@H]1CC[C@]2(C)O (some centres undefined) | 229
CC12CC[C@H]3[C@@H](CCC4=CC(=O)CC[C@@H]43)[C@@H]1CC[C@@H]2O (some centres undefined) | 225
Oc1ccc2c3c1OC1C(O)CC[C@@]4(O)[C@@H](C2)N(CC2CCC2)CC[C@]314 (some centres undefined) | 241
CC12CC[C@H](O)CC1=CC[C@@H]1[C@@H]2CCC2(C)[C@H]1CC[C@]2(C)O (some centres undefined) | 278
Oc1ccc2c3c1O[C@H]1c4[nH]c5ccccc5c4CC4(O)C(C2)N(CC2CC2)CC[C@]314 (some centres undefined) | 234
CC12CCC(=O)C=C1CC[C@@H]1[C@@H]2CCC2(C)[C@H]1CC[C@]2(C)O (some centres undefined) | 283
CC[C@]1(O)CC[C@H]2[C@@H]3CCC4=CCCC[C@@H]4[C@H]3CCC21C (some centres undefined) | 230
C=C1C[C@@H]2[C@H](CCC3(C)C(=O)CC[C@@H]23)C2(C)C=CC(=O)C=C12 (some centres undefined) | 265
CC12C/C(=C/O)C(=O)C[C@@H]1CC[C@@H]1[C@@H]2CCC2(C)[C@H]1CC[C@]2(C)O (some centres undefined) | 230
CC12CC[C@H]3[C@@H](CC=C4C[C@@H](O)CCC43C)[C@@H]1CCC2=O (some centres undefined) | 245
CC12CCC(=O)C[C@@H]1CC[C@@H]1[C@@H]2CCC2(C)[C@H]1CC[C@]2(C)O (some centres undefined) | 277
CC(C)(O)[C@@H]1[C@H]2OC(=O)[C@@H]1C1(O)C[C@H]3O[C@]34C(=O)O[C@H]2[C@]14C (some centres undefined) (tested in a mixture with another compound) | 237
CC12CCC(=O)C=C1CC[C@@H]1[C@@H]2CCC2(C)[C@@H](O)CC[C@@H]12 (some centres undefined) | 263
C=C(C)CN1CC[C@]23c4c5ccc(O)c4O[C@H]2c2[nH]c4ccccc4c2CC3(O)C1C5 (some centres undefined) | 243

system: not listed separately; experiment: EMT-state selective cytotoxicity in co-culture – imaging, PC-3E GFP, TEM4-18 mCherry, primary screen (AID 1345086;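 active = compounds killing one labelled cell type while sparing the other, by normalised counts and ratio limits, not self-fluorescent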;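 note: normalised mesenchymal count divided by normalised epithelial count so high means epithelial killing; cells exposed to compound for 72 h before imaging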); settings: PC-3E GFP / TEM4-18 mCherry co-culture, imaging cell counts; at 1 µM; actives lie on both sides

Structure (SMILES) | red/green cell ratio (normalised)
C[C@]12C=CC(=O)C=C1CCC1C2CC[C@]2(C)C(=O)CCC12 (some centres undefined) | 1.05
CC[C@H](c1cccc(O)c1)[C@@H](C)CN(C)C | 0.92
COc1cc2c(c3oc4cccc(O)c4c(=O)c13)[C@@H]1C=CO[C@@H]1O2 | 0.95
CCN1C[C@]2(OC(=O)c3ccccc3NC(C)=O)CCC(OC)[C@]34C1[C@@H](CC23)[C@@]1(O)CC(OC)[C@H]2CC4C1(O)[C@H]2OC (some centres undefined) | 1
C[C@]12CC[C@H](O)C[C@H]1CCC1C2CC[C@]2(C)[C@@H](C3=CC(=O)OC3)[C@@H](O)C[C@]12O (some centres undefined) | 0.39 (active)
CN1C[C@H](C(=O)N[C@]2(C)O[C@@]3(O)C4CCCN4C(=O)[C@H](Cc4ccccc4)N3C2=O)C=C2c3cccc4[nH]cc(c34)C[C@H]21 (some centres undefined) | 0.93
C[C@]12CCC(=O)C=C1CCC1C2CC[C@@]2(C)C1CC[C@H]2O (some centres undefined) | 1.17

same assay, conditions: PC-3E GFP / TEM4-18 mCherry co-culture, imaging cell counts; at 1 µM; actives lie on both sides; counts scaled to control wells, 1 = unselective

Structure (SMILES) | red/green cell ratio (normalised)
COc1cc([C@@H]2c3cc4c(cc3[C@H](OC(C)=O)C3COC(=O)[C@@H]32)OCO4)cc(OC)c1OC (some centres undefined) | 0.81
COc1cc(=O)oc(/C=C/C=C/C=C/C(C)=C/[C@@]2(C)O[C@@H](C)[C@@](C)(O)[C@@H]2O)c1C | 0.98
CN1CC[C@@]2(C)c3cc(O)ccc3N(C)[C@@H]12 | 1.19
CC(C)=CCC[C@H](C)[C@H]1CC[C@]2(C)C[C@H]3[C@@H](C(=O)C[C@@]3(C)O)/C(C=O)=C\C[C@@H]12 | 0.95
O=C(O)COc1ccc(O)cc1 | 1.05
Fc1ccc(C2CCNCC2COc2ccccc2)cc1 (centres undefined) | 0.82
CC1(C)CC(=O)C(Cl)C(=O)C1 | 0.82
O=C1NCC[C@@H]1O | 0.9
C[N+]12CC(C[C@H]1c1cccnc1)C2 | 1.02
CN1C2CC(=O)CC1[C@H](O)C2 (some centres undefined) | 0.81
c1ccc(S[C@@H]2OC3COC(c4ccccc4)OC3[C@H]3NC32)cc1 (some centres undefined) | 0.98
Cc1ncc(C[n+]2csc(CCO)c2C)c(=O)[nH]1 | 0.81
Nc1ccc(-c2ccccc2)cc1 | 1.07
C[CH2][Hg+].O=C([O-])c1ccccc1[S-].[Na+] | 0.36
C[C@@H]1CC[C@@]2(NC1)OC1CC3C4CC=C5C[C@@H](O)CC[C@]5(C)C4CC[C@]3(C)C1[C@@H]2C (some centres undefined) | 1.02
C[C@@H]1C(=O)OC2[C@H](O)C34[C@@H]5OC(=O)[C@@]3(OC3OC(=O)[C@H](O)[C@@]34[C@H](C(C)(C)C)[C@H]5O)[C@]21O (some centres undefined) | 1.08
COc1cc(O)c2c(=O)oc3cc(O)cc(C)c3c2c1 | 0.9
C[C@@H]1CC[C@H]2[C@@H](C)C(=O)O[C@@H]3O[C@]4(C)CC[C@@H]1[C@]32OO4 | 1.06
CC[C@H](C)/C=C(C)/C=C/C1=CC2=C(Cl)C(=O)[C@](C)(OC(C)=O)C(=O)C2=CO1 | 1
